Source: ChEMBL document CHEMBL1961873, “Compounds: GSK PKIS; Assays: Nanosyn kinase panel” (2012)

How the values were obtained:
[1] = target: T1, Serine/threonine-protein kinase TBK1 (Homo sapiens) (UniProt Q9UHD2); settings: at 1 µM;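 further: values are mean inhibition of TBK1, screened as part of the GSK published kinase inhibitor set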
T1 sequence (whole entry): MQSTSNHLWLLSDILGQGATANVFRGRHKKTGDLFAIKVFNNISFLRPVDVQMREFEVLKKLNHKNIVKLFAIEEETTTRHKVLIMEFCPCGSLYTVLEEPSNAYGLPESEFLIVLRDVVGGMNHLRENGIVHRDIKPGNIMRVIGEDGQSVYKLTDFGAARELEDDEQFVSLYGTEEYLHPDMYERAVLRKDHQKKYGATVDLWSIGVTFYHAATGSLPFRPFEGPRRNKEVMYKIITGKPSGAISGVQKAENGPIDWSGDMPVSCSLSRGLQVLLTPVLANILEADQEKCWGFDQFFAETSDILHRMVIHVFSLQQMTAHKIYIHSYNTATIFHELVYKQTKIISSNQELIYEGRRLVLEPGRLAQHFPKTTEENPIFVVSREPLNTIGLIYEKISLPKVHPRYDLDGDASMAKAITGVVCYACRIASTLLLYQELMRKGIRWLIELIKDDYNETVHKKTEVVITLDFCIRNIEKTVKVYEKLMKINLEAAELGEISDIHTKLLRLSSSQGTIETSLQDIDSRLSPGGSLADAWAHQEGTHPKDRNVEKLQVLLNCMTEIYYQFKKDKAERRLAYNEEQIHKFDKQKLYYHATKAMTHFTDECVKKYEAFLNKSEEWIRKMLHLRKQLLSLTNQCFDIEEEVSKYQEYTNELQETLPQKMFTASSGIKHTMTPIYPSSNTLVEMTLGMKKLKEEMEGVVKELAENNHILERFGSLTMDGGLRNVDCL

[2] = target: T2, Testis-specific serine/threonine-protein kinase 1 (Homo sapiens) (UniProt Q9BXA7); settings: at 0.1 µM
T2 sequence (whole entry): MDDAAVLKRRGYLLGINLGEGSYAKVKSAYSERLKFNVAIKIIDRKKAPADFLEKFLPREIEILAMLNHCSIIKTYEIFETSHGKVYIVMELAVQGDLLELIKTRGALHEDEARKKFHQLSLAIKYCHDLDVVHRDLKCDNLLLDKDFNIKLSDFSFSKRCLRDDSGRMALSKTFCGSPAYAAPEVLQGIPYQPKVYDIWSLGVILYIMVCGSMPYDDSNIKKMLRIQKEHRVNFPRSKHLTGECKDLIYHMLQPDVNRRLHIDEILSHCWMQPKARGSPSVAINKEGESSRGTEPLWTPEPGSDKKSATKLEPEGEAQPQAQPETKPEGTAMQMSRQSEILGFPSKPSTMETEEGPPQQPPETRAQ

[3] = target: T2, Testis-specific serine/threonine-protein kinase 1 (Homo sapiens); settings: at 1 µM
[4] = target: T3, Testis-specific serine/threonine-protein kinase 2 (Homo sapiens) (UniProt Q96PF2); settings: at 0.1 µM
T3 sequence (whole entry): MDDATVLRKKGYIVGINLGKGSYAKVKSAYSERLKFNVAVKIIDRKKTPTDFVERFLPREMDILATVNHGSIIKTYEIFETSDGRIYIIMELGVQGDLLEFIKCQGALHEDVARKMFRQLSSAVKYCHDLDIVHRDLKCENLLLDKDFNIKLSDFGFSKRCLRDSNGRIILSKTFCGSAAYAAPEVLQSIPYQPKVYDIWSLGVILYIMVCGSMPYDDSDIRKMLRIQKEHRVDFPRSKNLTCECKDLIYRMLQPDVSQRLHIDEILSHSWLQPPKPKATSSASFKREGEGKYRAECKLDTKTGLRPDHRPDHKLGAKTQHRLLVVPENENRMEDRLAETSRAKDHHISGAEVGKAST

[5] = target: T3, Testis-specific serine/threonine-protein kinase 2 (Homo sapiens); settings: at 1 µM
[6] = target: Casein kinase I isoform alpha (Homo sapiens) (UniProt P48729); settings: at 0.1 µM
[7] = target: Casein kinase I isoform alpha (Homo sapiens) (UniProt P48729); settings: at 1 µM
[8] = target: Casein kinase I isoform gamma-1 (Homo sapiens) (UniProt Q9HCP0); settings: at 0.1 µM
[9] = target: Casein kinase I isoform gamma-1 (Homo sapiens) (UniProt Q9HCP0); settings: at 1 µM
[10] = target: Casein kinase I isoform gamma-2 (Homo sapiens) (UniProt P78368); settings: at 0.1 µM
[11] = target: Casein kinase I isoform gamma-2 (Homo sapiens) (UniProt P78368); settings: at 1 µM
[12] = target: Casein kinase I isoform gamma-3 (Homo sapiens) (UniProt Q9Y6M4); settings: at 0.1 µM
[13] = target: Casein kinase I isoform gamma-3 (Homo sapiens) (UniProt Q9Y6M4); settings: at 1 µM
[14] = target: Cyclin-dependent kinase 1 (Homo sapiens) (UniProt P06493); settings: at 0.1 µM
[15] = target: Cyclin-dependent kinase 1 (Homo sapiens) (UniProt P06493); settings: at 1 µM
[16] = target: Cyclin-dependent kinase 2 (Homo sapiens) (UniProt P24941); settings: at 0.1 µM
[17] = target: Cyclin-dependent kinase 2 (Homo sapiens) (UniProt P24941); settings: at 1 µM
[18] = target: Cyclin-dependent kinase 2 (Homo sapiens) (UniProt P24941); settings: at 0.1 µM; remark: listed apart in the source
[19] = target: Cyclin-dependent kinase 2 (Homo sapiens) (UniProt P24941); settings: at 1 µM; remark: listed apart in the source
[20] = target: CDK3/Cyclin E (Homo sapiens) (UniProt P24864+Q00526); settings: at 0.1 µM;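 further: reported percentages are mean inhibition values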
CDK3/Cyclin E (Homo sapiens), sequence (P24864 whole entry, looked up): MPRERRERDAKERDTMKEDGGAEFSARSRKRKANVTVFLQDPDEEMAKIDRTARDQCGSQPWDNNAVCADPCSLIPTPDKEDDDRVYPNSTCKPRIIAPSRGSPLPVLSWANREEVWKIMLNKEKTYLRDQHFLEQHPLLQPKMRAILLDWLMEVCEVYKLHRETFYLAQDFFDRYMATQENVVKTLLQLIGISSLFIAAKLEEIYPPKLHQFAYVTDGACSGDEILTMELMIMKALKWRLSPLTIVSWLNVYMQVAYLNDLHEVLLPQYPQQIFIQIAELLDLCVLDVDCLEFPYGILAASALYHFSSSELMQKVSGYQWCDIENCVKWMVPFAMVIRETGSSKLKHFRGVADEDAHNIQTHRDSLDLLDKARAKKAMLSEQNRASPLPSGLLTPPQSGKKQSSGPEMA
CDK3/Cyclin E (Homo sapiens), sequence (Q00526 whole entry, looked up): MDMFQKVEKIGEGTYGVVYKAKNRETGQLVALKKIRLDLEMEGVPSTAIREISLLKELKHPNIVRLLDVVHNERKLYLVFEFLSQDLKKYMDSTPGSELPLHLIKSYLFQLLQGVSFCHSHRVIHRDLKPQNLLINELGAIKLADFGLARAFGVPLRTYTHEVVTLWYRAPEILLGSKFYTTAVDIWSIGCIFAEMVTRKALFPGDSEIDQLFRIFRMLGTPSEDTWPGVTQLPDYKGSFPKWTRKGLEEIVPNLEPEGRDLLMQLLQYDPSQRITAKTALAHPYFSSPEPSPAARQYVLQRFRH

Casein kinase I isoform gamma-1 (Homo sapiens), sequence (Q9HCP0 whole entry, looked up, canonical isoform): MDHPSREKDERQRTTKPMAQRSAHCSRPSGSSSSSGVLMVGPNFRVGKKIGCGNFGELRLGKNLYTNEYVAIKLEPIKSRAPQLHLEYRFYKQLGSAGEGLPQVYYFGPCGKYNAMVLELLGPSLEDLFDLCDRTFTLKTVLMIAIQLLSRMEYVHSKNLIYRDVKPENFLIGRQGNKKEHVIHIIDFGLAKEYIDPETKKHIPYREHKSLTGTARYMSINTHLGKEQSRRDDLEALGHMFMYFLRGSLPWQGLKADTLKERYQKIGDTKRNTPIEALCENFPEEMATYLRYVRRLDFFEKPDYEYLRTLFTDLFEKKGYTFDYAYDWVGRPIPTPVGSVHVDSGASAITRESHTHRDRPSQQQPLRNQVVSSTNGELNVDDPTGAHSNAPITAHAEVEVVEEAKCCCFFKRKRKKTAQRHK
Cyclin-dependent kinase 1 (Homo sapiens), sequence (P06493 whole entry, looked up): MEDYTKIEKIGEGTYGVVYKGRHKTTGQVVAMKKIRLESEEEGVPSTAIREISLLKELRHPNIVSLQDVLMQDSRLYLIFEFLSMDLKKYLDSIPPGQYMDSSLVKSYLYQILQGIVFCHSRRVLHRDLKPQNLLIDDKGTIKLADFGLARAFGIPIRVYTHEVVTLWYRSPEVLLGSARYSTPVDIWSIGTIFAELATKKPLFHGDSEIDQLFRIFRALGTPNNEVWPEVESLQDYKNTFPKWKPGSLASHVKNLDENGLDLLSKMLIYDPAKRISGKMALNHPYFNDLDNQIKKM
Casein kinase I isoform alpha (Homo sapiens), sequence (P48729 2-337 limits assumed): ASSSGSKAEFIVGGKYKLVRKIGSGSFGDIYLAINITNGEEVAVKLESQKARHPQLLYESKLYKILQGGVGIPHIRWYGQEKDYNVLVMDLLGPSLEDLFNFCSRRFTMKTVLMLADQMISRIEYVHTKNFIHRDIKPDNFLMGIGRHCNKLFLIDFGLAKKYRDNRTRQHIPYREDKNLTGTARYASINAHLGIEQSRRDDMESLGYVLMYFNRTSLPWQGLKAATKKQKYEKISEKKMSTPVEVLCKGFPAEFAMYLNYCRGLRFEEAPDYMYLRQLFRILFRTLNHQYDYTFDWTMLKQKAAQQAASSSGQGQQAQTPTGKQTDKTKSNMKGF
Casein kinase I isoform gamma-2 (Homo sapiens), sequence (P78368 whole entry, looked up, canonical isoform): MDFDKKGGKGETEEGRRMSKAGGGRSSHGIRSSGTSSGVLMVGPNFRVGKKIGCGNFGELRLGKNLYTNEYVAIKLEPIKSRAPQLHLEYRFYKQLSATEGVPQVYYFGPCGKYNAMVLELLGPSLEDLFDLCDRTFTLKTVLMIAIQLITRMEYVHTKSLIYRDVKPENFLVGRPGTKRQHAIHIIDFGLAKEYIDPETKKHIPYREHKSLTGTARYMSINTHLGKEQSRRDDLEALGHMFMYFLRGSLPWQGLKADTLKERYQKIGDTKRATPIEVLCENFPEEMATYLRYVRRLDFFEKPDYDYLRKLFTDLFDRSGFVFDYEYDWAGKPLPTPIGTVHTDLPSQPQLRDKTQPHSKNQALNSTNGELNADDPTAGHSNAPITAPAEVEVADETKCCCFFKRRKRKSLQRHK
Casein kinase I isoform gamma-3 (Homo sapiens), sequence (Q9Y6M4 whole entry, looked up, canonical isoform): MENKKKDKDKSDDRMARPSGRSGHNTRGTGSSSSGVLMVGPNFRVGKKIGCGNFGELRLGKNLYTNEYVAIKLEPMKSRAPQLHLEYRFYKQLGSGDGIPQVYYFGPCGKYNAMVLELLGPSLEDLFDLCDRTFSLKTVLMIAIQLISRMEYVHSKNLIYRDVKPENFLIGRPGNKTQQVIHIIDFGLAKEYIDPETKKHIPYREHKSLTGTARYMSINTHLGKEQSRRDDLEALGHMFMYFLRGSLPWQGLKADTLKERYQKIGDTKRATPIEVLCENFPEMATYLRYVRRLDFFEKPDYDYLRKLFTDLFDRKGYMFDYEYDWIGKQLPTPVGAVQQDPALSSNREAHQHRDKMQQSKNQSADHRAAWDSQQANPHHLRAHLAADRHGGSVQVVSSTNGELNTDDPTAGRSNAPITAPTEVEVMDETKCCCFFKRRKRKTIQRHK

Structure (SMILES)	inhibition [1] [%]	inhibition [2] [%]	inhibition [3] [%]	inhibition [4] [%]	inhibition [5] [%]	inhibition [6] [%]	inhibition [7] [%]	inhibition [8] [%]	inhibition [9] [%]	inhibition [10] [%]	inhibition [11] [%]	inhibition [12] [%]	inhibition [13] [%]	inhibition [14] [%]	inhibition [15] [%]	inhibition [16] [%]	inhibition [17] [%]	inhibition [18] [%]	inhibition [19] [%]	inhibition [20] [%]
COc1ccc(-c2nn3ncccc3c2-c2ccnc(Nc3cccc(C(F)(F)F)c3)n2)cc1	1.7	0.61	1.94	1.17	0.38	0.44	2.43	2.67	2.71	2.72	2.2	2.44	1.71	0.53	1.61	0.03	1.83	2.35	4.1	0.68
CS(=O)(=O)CCNCc1nc(-c2ccc3ncnc(Nc4ccc(OCc5cccc(C(F)(F)F)c5)cc4)c3c2)cs1	0.57	2.83	2.19	0.45	0.58	0.49	4.64	1.2	2.03	0.96	1.13	0.51	-0.03	2.33	2.13	1.96	-0.45	1.42	0.41	-1.59
Cc1ccc(NC(=O)CC2CC2)cc1-c1ccc(C(=O)NCC2CC2)cc1	5.71	3.65	2.94	2.59	1.29	7.12	3.9	1.42	2.32	2.95	2.91	0.5	2.08	-0.23	0.76	-1.15	-1.13	1.18	2.92	1.73
NS(=O)(=O)c1cccc(-c2cc3ccncc3cc2OCc2ccccc2)c1	6.61	2.13	0.96	2.68	0.84	0.06	3.92	4.57	4.83	3.06	4.41	4.33	2.71	2.03	2.22	1.1	3.16	5.88	6.78	3.65
CCS(=O)(=O)c1ccc(OC)c(Nc2ncc(-c3cccc(OC)c3)o2)c1	9.22	1.15	-0.25	1.31	-3.49	1.44	6.31	2.59	6.2	1.91	3.73	3.1	5.62	-0.89	2.51	1.38	5.48	2.62	7.35	0.48
COc1cc2ncnc(Nc3ccc(C)c(O)c3)c2cc1OC	5.95	3.91	3.21	1.77	2.03	4.56	5.91	4.01	4.87	4.2	4.75	1.97	4.02	0.59	4.09	1.34	1.09	4.69	6.24	4.08
CN(C)c1cc2c(Nc3ccc4c(cnn4Cc4ccccc4)c3)ncnc2cn1	3.14	3.54	-2.44	1.31	-1.33	0.64	4.63	2.47	3.24	2.05	2.69	1.93	2.19	0.49	1.95	1.76	4.21	2.18	3.51	0.35
Nc1nccc(C#Cc2cncnc2Nc2ccc(OCc3cccc(F)c3)c(Cl)c2)n1	9.39	2.97	1.86	1.69	-1.18	4.12	5.01	3.44	4.16	2.25	3.89	3.42	3.02	0.61	2.58	1.73	1.37	3.74	5.25	1.09
NS(=O)(=O)c1ccc(N/N=C2\C(=O)Nc3ccc(Cl)cc32)cc1	9.93	4.37	6.32	3.29	2.98	3.27	4.21	2.59	3.4	2.56	3.33	1.35	3.48	8.41	42.5	46.7	102	58.5	80.5	40.8
O=C(Nc1ccc(Oc2ccc3[nH]c(NC(=O)c4ccco4)nc3c2)cc1)Nc1cc(C(F)(F)F)ccc1F	0.97	0.73	0.2	0.45	-0.72	0.72	1.23	-3.78	-2.12	-4.05	-2.38	-2.82	-2.32	-5.04	-3.69	-3.1	3.18	-4.34	-4	-0.43
CCn1c(-c2nonc2N)nc2ccc(F)cc21	4.44	5.02	7.33	2.94	4.64	3.7	4.99	4.91	5.86	5.17	5.68	5.66	3.59	0.74	1.27	1.3	7.59	3.91	5.8	3.47
O=C1Nc2ccc(-c3cccnc3)cc2C1=Cc1cc(Br)c(O)c(Br)c1	7.51	2.68	1.29	0.55	-0.14	6.06	3.87	4.05	4.74	2.62	4.44	3.31	3.74	-0.12	1.23	2.18	1.15	3.46	5.04	0.27
O=S(=O)(CCOCc1ccc(-c2ccc3ncnc(Nc4ccc(OCc5cccc(F)c5)c(Cl)c4)c3c2)o1)c1ccccc1	2.8	2.84	3.29	0.64	1.88	-0.6	-0.08	0.56	1.02	0.09	1.75	0.25	0.46	3.78	4.97	2.29	2.76	4.07	6.29	-0.59
Nc1nccc(-c2c(-c3ccc(F)cc3)ncn2CCCN2CCOCC2)n1	4.85	3.5	3.45	2.07	2.83	6.3	27.3	3.45	5.49	2.84	4.12	3.31	6.54	0.36	2.84	1.82	-4.06	2.73	2.71	4.59
COc1cc(/C=N/Nc2ncnc3c2cnn3C(C)C)ccc1O	6.12	1.68	1.76	0.77	1.4	-0.04	0.99	1.74	3.2	1.49	0.8	1.47	2.79	11.8	47.9	7.48	46.5	6.02	32.4	6.53
Cc1ccc(O)cc1Nc1ccnc2ccc(S(C)(=O)=O)cc12	9.14	3.95	4.63	2.41	3.33	11.9	43.8	4.05	7.45	4.13	6.1	3.71	9.28	1.72	-1.86	2.82	4.49	4.22	4.92	2.71
C[C@@H](Oc1cc(-n2cnc3ccc(OC[C@@H](O)CO)cc32)sc1C(N)=O)c1ccccc1Cl	-0.29	0.57	1.14	-0.99	0.82	2.6	3.43	-1.5	2.39	-1.3	-0.43	-1.73	1.34	0.5	3.21	1.64	2.63	-2.32	3.99	1.36
Oc1cccc(-c2nc(-c3ccccc3)[nH]c2-c2ccncc2)c1	2.77	5.01	2.8	3.51	2.57	12.6	23.9	2.26	3.29	2.14	2.78	2.62	2.68	0.66	2.64	1.15	-1.31	5.08	6.33	4.62
Cc1ccc2c(-c3ccnc(Nc4ccc5c(c4)OCCO5)n3)c(-c3ccc(C(F)(F)F)cc3)nn2n1	4.69	1.7	2.26	0.67	0.47	0.54	-3.1	1.24	1.97	0.1	1.66	1.42	1.29	1.21	2.01	-0.16	2.09	0.31	1.68	-0.58
CC(C)c1ccc(Nc2nccc(-c3cnn4ncccc34)n2)cc1	13.9	3.15	5.95	2.67	0.57	-5.73	12.9	2.02	8.9	3.16	24.9	1.13	13.6	21.5	64	19.8	78.7	22.8	64.5	1.82
Cc1ccc2c(c1)/C(=N/Nc1ccc(S(N)(=O)=O)cc1)C(=O)N2	6.6	-0.94	0.43	-0.24	-1.16	0.07	-0.4	0.78	1.26	0.31	0.86	1.81	-0.55	3.51	23.4	27	69.6	35	74.2	14.9
